Bioassay records deposited in PubChem by National Center for Advancing Translational Sciences (NCATS).
Shown are actives, neighbours in structure and some others; about 7.9% of the full set was active somewhere.
SW480 rereplic: A quantitative high throughput screen for small molecules that induce DNA re-replication in SW480 colon adenocarcinoma cells | 1.8% of 340,000 active | AID 624297, 2012 | SW480 DNA re-replication, Hoechst DNA content imaging, 48 h | Potency, µM (top dose mostly 46.1 µM), inactives show at the top dose re-replication activation, most hits filed as activators; further: % of control where 0% means no effect; nearly all actives have a fitted effect of over 55% in size
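Compounds, transferred as 23 nL by pin tool, were incubated with cells for 48 hr; DNA content per nucleus was then quantified by Hoechst staining and fluorescence plate imaging.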
KB-V1 MDR tox: qHTS assay for MDR1-selective chemotherapeutics: Primary screen using the drug-selected MDR subline cells KB-V1; AID 1347076, 2019; 3.4% of 400,000 active; Potency, µM (series often up to 46.1 µM), actives largely listed as cytotoxic; KB-V1 MDR cells viability, CellTiter-Glo, 72 h; further: on the % scale 0 is the no-effect control and ±100 the full control effect; nearly all actives have a fitted effect of over 60% in size
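Cytotoxicity toward P-gp-expressing KB-V1 cells was determined as loss of CellTiter-Glo luminescence after 72 h at 37 degrees C. Compounds were tested in quantitative HTS format across a concentration range, with curves fitted to normalized data.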
HT1080NT lethal: qHTS for induction of synthetic lethality in tumor cells producing 2HG: qHTS for the HT-1080-NT fibrosarcoma cell line. HT-1080-NT fibrosarcoma viability, CellTiter-Glo ATP luminescence, 48 h. Potency, µM (highest dose often 46.1 µM), without a hit: at the top dose activity, negative = less viability, usual class: cytotoxic. 1.6% of 360,000 active;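 further: NT is the 2HG producing partner of a matched IDH1 knockdown line; 0% = DMSO-treated cells and -100% = media-only wells without cells; nearly all actives have a fitted effect of over 55% in size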
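Viability of the 2HG-overproducing fibrosarcoma line after 48 hours of compound exposure at 37 degrees C was determined by luminescence with CellTiter-Glo, and concentration-effect curves were then fitted and categorized.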
KB-3-1 cytotox: qHTS assay for MDR1-selective chemotherapeutics: Primary screen using the parental adenocarcinoma cell KB-3-1; KB-3-1 viability, CellTiter-Glo ATP luminescence, 72 h; Potency, µM (highest dose often 46.1 µM), hits mostly cytotoxic; 1.4% of 400,000 active; AID 1347075, 2019; further: on the % scale 0 is the no-effect control and ±100 the full control effect; nearly all actives have a fitted effect of over 60% in size
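KB-3-1 parental drug-naive adenocarcinoma cells in DMEM/10% FBS, incubated 72 h at 37 C with pin-transferred compounds across a concentration series. Viability by CellTiter-Glo luminescence; concentration-response curves fitted after normalization.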
MCF10A rereplic: A quantitative high throughput screen for small molecules that induce DNA re-replication in MCF 10a normal breast cells; MCF 10A DNA re-replication, Hoechst nuclear intensity, 48 h; Potency, µM (titrated, usually from 46.1 µM), without a hit: at the top dose activity, positive = re-replication, actives largely listed as activators; 2.9% of 350,000 active; AID 624296, 2012; further: % of control where 0% means no effect; nearly all actives have a fitted effect of over 50% in size
HT1080 IDH1KD tx: qHTS for induction of synthetic lethality in tumor cells producing 2HG: qHTS for the HT-1080-IDH1KD cell line; 2% of 360,000 active; Potency, µM (series often up to 46.1 µM), for inactives: top-dose activity, negative = toxicity, most hits filed as cytotoxic; HT-1080 IDH1 knockdown viability, ATP luminescence, 48 h;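 further: 0% = DMSO wells and -100% = cell-free medium wells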
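Assay cells: HT-1080 with IDH1 knockdown, 750 per well, RPMI/5% FBS. Exposure: 48 h at 37 °C following 2 h pre-incubation. Read: CellTiter-Glo luminescence; fitted concentration-response, curve class assigned.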
Starred values were filed as active, the others as inactive; i = inactive; ? = inconclusive; . = no result given; [ ] = another dose, or the depositor's remark. The call rests on the fitted dose curve; in most records, active means well fitted curve in the direction sought with a large enough effect; inconclusive means small, poorly fitted or top-dose-only effect, or another doubt; inactive means no such curve, though single readings can be large; an effect the other way counts as inactive or inconclusive. Potency means the concentration at half of the fitted maximal effect.

SMILES	SW480 rereplic	KB-V1 MDR tox	HT1080NT lethal	KB-3-1 cytotox	MCF10A rereplic	HT1080 IDH1KD tx
COc1ccc(N2C(=O)Cc3cc(OC)c(OC)cc3C2c2ccc(F)cc2)cc1 (stereo not given)	.	i	.	i	.	.
CCOC(=O)N1CCC(N2C(=O)c3ccccc3C2Nc2cc(OC)c(OC)c(OC)c2)CC1 (stereo not given)	13.0%	i	15.7%	i	-1.7%	-6.1%
C=C1CCC[C@]2(C)C[C@H]3OC(=O)C(CNC(C)CC)[C@H]3CC12 (stereo not given in full)	12.2%	i	?	i	?	?
CCOC(=O)C1NC(=O)CC1c1ccccc1 (stereo not given)	-2.2%	i	-0.7%	i	-5.4%	-4.4%
N#CCCn1nc(-c2ccccc2)cc1Nc1ccccc1NC(=O)C(F)(F)F	-0.3%	20.6µM*	-0.4%	i	-2.0%	12.1%
CCOCCCNC(=O)/C(C#N)=C/c1cc(C)c(O)c(C)c1	?	i	-12.2%	i	23.1µM*	-16.2%
CC1CCC(NC(=O)c2ccc3c(c2)N(Cc2cccc(F)c2)C(=O)c2ccccc2S3)CC1 (stereo not given)	.	i	.	i	.	.
CCOC(=O)c1[nH]c(C)c(CCC(=O)Nc2ccc(C)cc2Cl)c1C	.	i	.	i	.	.
Cc1ccc(NC(=O)Cn2cc(S(=O)(=O)N3CCCC3)c(S(=O)(=O)N3CCCC3)c2)cc1F	.	?	.	i	.	.
COc1cccc2nc3cc(C)c(C)cc3nc12	4.8%	?	18.4µM*	i	-6.6%	8.2µM*
CCc1ccccc1NCC(=O)Nc1ccc(Cl)c(C(F)(F)F)c1	?	20.6µM*	?	?	?	?
CCCC(=O)N1CCN(c2nc3ccc(Br)cc3s2)CC1	22.6%	i	?	?	?	?
O=C(Nc1cccc(-c2cnc3ccccc3n2)c1)c1cccc(NC(=O)c2ccco2)c1	3.4%	?	?	?	14.6µM*	?
C=CCNC(=O)c1onc(CCl)c1C(=O)OC	?	?	?	?	18.4µM*	25.9µM*
CC(C)C[C@H]1CNC(=S)N1CC1CCCN1C[C@H](Cc1ccc(O)cc1)N1C[C@H](Cc2ccccc2)N(CC2CCCCCC2)C1=S (stereo not given in full)	?	?	0.0%	i	-12.1%	-6.6%
CCOc1ccc(S(=O)(=O)N2CCOCC2)cc1NC(=O)CSCC(=O)Nc1ccc(OC)cc1	0.5%	?	-5.9%	i	4.9%	0.1%
Cc1ccc(/C=N/Nc2cc(C)nc(NCc3ccccc3)n2)cc1	?	i	?	i	?	?
Cc1ccccc1CN(C)CCc1ccccn1	-2.4%	i	13.2%	i	0.651µM*	1.0%
CN1CCC[C@@H]1Cc1c[nH]c2ccc(CCS(=O)(=O)c3ccccc3)cc12	3.0%	.	.	.	2.2%	.
C=CCOC(=O)c1sc(NC(=O)c2ccc(OC)cc2)nc1C	0.4%	i	?	i	10.5%	1.84µM*
C[C@@H]1CCCCO[C@@H](CN(C)C(=O)CCCN(C)C)[C@@H](C)CN([C@H](C)CO)C(=O)c2cc(NC(=O)CCC(F)(F)F)ccc2O1	.	i	3.0%	?	.	5.7%
CN(C)C1(CNC(=O)COc2ccc([N+](=O)[O-])cc2)CCCCC1	.	i	.	i	.	.
COC(=O)N/N=C/c1c(C)c(C(=O)c2ccc(F)cc2)n2ccccc12	-27.9%	23.1µM*	-0.6%	i	?	?
COc1cc(N(C)C)ccc1/C=C/c1ccnc2ccccc12	.	?	.	i	.	.
O=[N+]([O-])c1cc(S(=O)(=O)Oc2ccccc2)ccc1Cl	3.26µM*	?	14.6µM*	?	?	18.4µM*
SMILES	SW480 rereplic	KB-V1 MDR tox	HT1080NT lethal	KB-3-1 cytotox	MCF10A rereplic	HT1080 IDH1KD tx
CC1(C)N=C(N)N=C(N)N1c1ccc(OCC(=O)N2CCOCC2)c(Cl)c1	.	i	0.517µM*	?	.	0.13µM*
O=C(CSc1nc2ccc(Cl)cc2[nH]1)NC1CCCc2ccccc21 (stereo not given)	4.4%	i	-20.5%	i	?	?
COc1cc(C(=O)Nc2ccccc2C(=O)Nc2ccccn2)cc(OC)c1OC	23.1µM*	6.51µM*	1.7%	8.2µM*	?	-1.0%
Cc1cccc(NC(=O)CCc2ccc(N3C(N)=NC(N)=NC3(C)C)cc2)c1	.	?	1.03µM*	i	.	0.461µM*
Cc1ccsc1C(=O)N1CCC1(C)C(=O)NCc1cccnc1 (stereo not given)	.	i	19.2%	i	.	22.3%
CCCCn1nc(NC(=O)c2cccc(Cl)c2)c2cc3ccccc3nc21	.	i	.	i	.	.
COc1ccc(CC(=O)c2ccc(OC)c(OC)c2C)cc1OC	?	2.31µM*	?	6.51µM*	0.0%	-18.5%
CC(C)OCCCn1c(=N)c(C(N)=S)cc2c(=O)n3ccccc3nc21	5.8µM*	?	6.2%	i	9.2µM*	4.3%
Cc1ccc(-c2noc(CSc3nnc(Cc4ccccc4)n3-c3cccc(C)c3)n2)cc1	18.3%	i	0.5%[9.24 µM]	?	18.4µM*	?
COc1ccc(S(=O)(=O)Nc2ccc3oc4c(c3c2)C(=O)CC(C)(C)C4)cc1	.	18.4µM*	.	?	.	.
COc1cccc(/C=N/n2c(=S)n(C)c3ccccc32)c1OC	-15.8%	i	4.2%	i	4.5%	9.3%
CCOC(=O)c1cc(-c2ccccc2)n(CCCC(=O)Nc2cccc(C)c2C)c1C	.	i	.	i	.	.
Cc1cn(C)c(CC(=O)Nc2cccc(Cl)c2C)c1C(=O)O	.	i	.	i	.	.
NC(=O)c1ccccc1NC(=O)C1CCCN(c2ncnc3onc(-c4ccc(F)cc4)c23)C1 (stereo not given)	.	i	.	i	.	.
CNc1oc(Cc2cccc3ccccc23)nc1C#N	1.0%	i	-19.3%	i	?	-6.0%
COc1ccc(Cl)cc1NS(=O)(=O)c1ccc(OC)c(OC)c1	-5.9%	16.4µM*	8.6%	i	0.8%	-2.2%
C=CC[n+]1c(/C=C2\C=Cc3cc(C)ccc3N2CC)ccc2ccccc21	-160.5%	?	?	?	-0.3%	13µM*
O=C(NCc1ccccc1Br)c1ccc2nc(N3CCCCC3)sc2c1	.	i	.	i	.	.
